Assay results taken from paper PMC7862700, “An all-to-all approach to the identification of sequence-specific readers for epigenetic DNA modifications on cytosine”.

biological target: T1, FEV (Homo sapiens, UniProt Q99581 1-238); assay: DAPPL (digital affinity profiling via proximity ligation, sequencing); 10 mM Tris-HCl pH 7.5, 50 mM NaCl, 1 mM DTT, 4% glycerol, room temperature, 30 min; GST-TFs on glutathione beads, 16-mer random dsDNA library, 0.1% formaldehyde crosslink after washing; high values mean tight binding; settings: protein: recombinant; tags: N-terminal GST; dsDNA, one strand shown
T1 sequence: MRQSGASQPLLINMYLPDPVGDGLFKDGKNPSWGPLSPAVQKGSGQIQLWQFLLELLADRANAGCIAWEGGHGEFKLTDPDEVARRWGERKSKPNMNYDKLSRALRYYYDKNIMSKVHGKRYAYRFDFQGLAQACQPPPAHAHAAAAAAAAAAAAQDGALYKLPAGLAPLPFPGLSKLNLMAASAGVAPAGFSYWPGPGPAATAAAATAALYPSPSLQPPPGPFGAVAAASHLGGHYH
Procedure, shortened: (§1)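 In yeast, human transcription factors were expressed with a GST fusion, then pulled down on glutathione beads and given DNA barcodes. Pooled with a tag-only sample, they were exposed to 200 nmole of a 16-mer random double-stranded DNA library (Tris/NaCl/DTT/glycerol buffer, room temperature, 30 min), washed, crosslinked with 0.1% formaldehyde, proximity-ligated using BsaI/T4 ligase for 1 h at 37 °C, PCR-amplified and read on an Illumina NextSeq500. Each hexamer's frequency of reads for a factor, divided by the matching frequency for the tag-only sample, gives the binding signal.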

| Sequence | binding signal |
| --- | --- |
| TGTACC | 1.38 fold enrichment (6-mer frequency, TF over GST control) |
| ATCCAA | 1.19 fold enrichment (6-mer frequency, TF over GST control) |
| TGAATG | 1.19 fold enrichment (6-mer frequency, TF over GST control) |
| GGTTTA | 1.05 fold enrichment (6-mer frequency, TF over GST control) |
| GTTCGA | 1.02 fold enrichment (6-mer frequency, TF over GST control) |
| AGGAAA | 1.5 fold enrichment (6-mer frequency, TF over GST control) |
| CCGACA | 1.31 fold enrichment (6-mer frequency, TF over GST control) |
| GCCGAT | 1.11 fold enrichment (6-mer frequency, TF over GST control) |
| AGTTAA | 1.05 fold enrichment (6-mer frequency, TF over GST control) |
| CTGAAG | 1.05 fold enrichment (6-mer frequency, TF over GST control) |
| TTATTA | 1.09 fold enrichment (6-mer frequency, TF over GST control) |
| TACTGG | 1.01 fold enrichment (6-mer frequency, TF over GST control) |
| TGAGCT | 1.09 fold enrichment (6-mer frequency, TF over GST control) |
| TTTGAG | 1.03 fold enrichment (6-mer frequency, TF over GST control) |
| GTTAAT | 1.08 fold enrichment (6-mer frequency, TF over GST control) |
| TGTACG | 1.2 fold enrichment (6-mer frequency, TF over GST control) |
| AACTTG | 1.17 fold enrichment (6-mer frequency, TF over GST control) |
| TCCCAG | 1.08 fold enrichment (6-mer frequency, TF over GST control) |

| Sequence | binding signal |
| --- | --- |
| CGATAT | 1.07 fold enrichment (6-mer frequency, TF over GST control) |
| AAAAGT | 1.04 fold enrichment (6-mer frequency, TF over GST control) |
| GTTAAG | 1.02 fold enrichment (6-mer frequency, TF over GST control) |
| TAGAAT | 1.04 fold enrichment (6-mer frequency, TF over GST control) |
| GCGTTC | 1.07 fold enrichment (6-mer frequency, TF over GST control) |
| CTGCCA | 1.24 fold enrichment (6-mer frequency, TF over GST control) |
| CCCCGA | 1.18 fold enrichment (6-mer frequency, TF over GST control) |
| GCACTC | 1.31 fold enrichment (6-mer frequency, TF over GST control) |
| AAACTG | 1.06 fold enrichment (6-mer frequency, TF over GST control) |
| TAGTCC | 1.07 fold enrichment (6-mer frequency, TF over GST control) |
| TGATAT | 1.07 fold enrichment (6-mer frequency, TF over GST control) |
| TCGCAC | 1.12 fold enrichment (6-mer frequency, TF over GST control) |
| GAAACT | 1.29 fold enrichment (6-mer frequency, TF over GST control) |
| GGAATT | 1.17 fold enrichment (6-mer frequency, TF over GST control) |
| TTCGGC | 1 fold enrichment (6-mer frequency, TF over GST control) |
| TCTGGG | 1.13 fold enrichment (6-mer frequency, TF over GST control) |
| AGTAAT | 1.05 fold enrichment (6-mer frequency, TF over GST control) |

biological target: ETV5 (Homo sapiens, UniProt P41161 1-510); assay: as above; settings: protein: recombinant; tags: N-terminal GST; dsDNA, one strand shown
Procedure, shortened: as §1

Sequence of ETV5 (P41161 whole entry): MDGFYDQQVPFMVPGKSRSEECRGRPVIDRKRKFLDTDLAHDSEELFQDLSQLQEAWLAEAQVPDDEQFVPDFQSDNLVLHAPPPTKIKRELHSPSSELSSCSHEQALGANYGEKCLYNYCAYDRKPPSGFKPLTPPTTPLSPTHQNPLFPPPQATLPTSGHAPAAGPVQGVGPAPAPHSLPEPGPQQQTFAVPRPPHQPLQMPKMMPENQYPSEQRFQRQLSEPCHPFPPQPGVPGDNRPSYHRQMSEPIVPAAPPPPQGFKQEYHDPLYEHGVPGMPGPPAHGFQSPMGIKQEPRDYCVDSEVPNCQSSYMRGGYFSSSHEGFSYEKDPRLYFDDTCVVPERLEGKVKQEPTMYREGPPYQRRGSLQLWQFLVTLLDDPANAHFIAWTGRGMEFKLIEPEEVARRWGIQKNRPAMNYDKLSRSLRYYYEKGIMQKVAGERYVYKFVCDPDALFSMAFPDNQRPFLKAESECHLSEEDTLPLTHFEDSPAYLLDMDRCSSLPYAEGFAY

| Sequence | binding signal |
| --- | --- |
| GTTAAA | 1.02 fold enrichment (6-mer frequency, TF over GST control) |
| TGTACC | 1.4 fold enrichment (6-mer frequency, TF over GST control) |
| ATCCAA | 1.13 fold enrichment (6-mer frequency, TF over GST control) |
| TGAATG | 1.1 fold enrichment (6-mer frequency, TF over GST control) |
| GGTTTA | 1.06 fold enrichment (6-mer frequency, TF over GST control) |
| GTTCGA | 1.07 fold enrichment (6-mer frequency, TF over GST control) |
| AGGAAA | 1.52 fold enrichment (6-mer frequency, TF over GST control) |
| CCGACA | 1.24 fold enrichment (6-mer frequency, TF over GST control) |
| GCCGAT | 1.11 fold enrichment (6-mer frequency, TF over GST control) |
| TGATCA | 1.02 fold enrichment (6-mer frequency, TF over GST control) |
| AGTTAA | 1.1 fold enrichment (6-mer frequency, TF over GST control) |
| CTGAAG | 1.06 fold enrichment (6-mer frequency, TF over GST control) |
| AGGTTT | 1.05 fold enrichment (6-mer frequency, TF over GST control) |
| TTATTA | 1.14 fold enrichment (6-mer frequency, TF over GST control) |
| TAGTAA | 1.05 fold enrichment (6-mer frequency, TF over GST control) |
| TACTGG | 1.1 fold enrichment (6-mer frequency, TF over GST control) |
| TGAGCT | 1.07 fold enrichment (6-mer frequency, TF over GST control) |
| TTTGAG | 1.02 fold enrichment (6-mer frequency, TF over GST control) |
| GTTAAT | 1.17 fold enrichment (6-mer frequency, TF over GST control) |
| TGTACG | 1.23 fold enrichment (6-mer frequency, TF over GST control) |

| Sequence | binding signal |
| --- | --- |
| AACTTG | 1.14 fold enrichment (6-mer frequency, TF over GST control) |
| TCCCAG | 1.06 fold enrichment (6-mer frequency, TF over GST control) |
| CGATAT | 1.05 fold enrichment (6-mer frequency, TF over GST control) |
| TAAGGT | 1.12 fold enrichment (6-mer frequency, TF over GST control) |
| AAAAGT | 1.06 fold enrichment (6-mer frequency, TF over GST control) |
| GTTAAG | 1.03 fold enrichment (6-mer frequency, TF over GST control) |
| TAGAAT | 1.03 fold enrichment (6-mer frequency, TF over GST control) |
| GCGTTC | 1.17 fold enrichment (6-mer frequency, TF over GST control) |
| CTGCCA | 1.15 fold enrichment (6-mer frequency, TF over GST control) |
| CCCCGA | 1.14 fold enrichment (6-mer frequency, TF over GST control) |
| GCACTC | 1.38 fold enrichment (6-mer frequency, TF over GST control) |
| AAACTG | 1.09 fold enrichment (6-mer frequency, TF over GST control) |
| TAGTCC | 1.14 fold enrichment (6-mer frequency, TF over GST control) |
| TGATAT | 1.1 fold enrichment (6-mer frequency, TF over GST control) |
| TCGCAC | 1.01 fold enrichment (6-mer frequency, TF over GST control) |
| GAAACT | 1.28 fold enrichment (6-mer frequency, TF over GST control) |
| GGAATT | 1.21 fold enrichment (6-mer frequency, TF over GST control) |
| TTCGGC | 1.02 fold enrichment (6-mer frequency, TF over GST control) |
| TCTGGG | 1.13 fold enrichment (6-mer frequency, TF over GST control) |
| AGTAAT | 1.12 fold enrichment (6-mer frequency, TF over GST control) |

biological target: HSF1 (Homo sapiens, UniProt Q00613 1-529); assay: as above; settings: protein: recombinant; tags: N-terminal GST; chain copies: 3; dsDNA, one strand shown
Procedure, shortened: as §1

Sequence of HSF1 (Q00613 whole entry): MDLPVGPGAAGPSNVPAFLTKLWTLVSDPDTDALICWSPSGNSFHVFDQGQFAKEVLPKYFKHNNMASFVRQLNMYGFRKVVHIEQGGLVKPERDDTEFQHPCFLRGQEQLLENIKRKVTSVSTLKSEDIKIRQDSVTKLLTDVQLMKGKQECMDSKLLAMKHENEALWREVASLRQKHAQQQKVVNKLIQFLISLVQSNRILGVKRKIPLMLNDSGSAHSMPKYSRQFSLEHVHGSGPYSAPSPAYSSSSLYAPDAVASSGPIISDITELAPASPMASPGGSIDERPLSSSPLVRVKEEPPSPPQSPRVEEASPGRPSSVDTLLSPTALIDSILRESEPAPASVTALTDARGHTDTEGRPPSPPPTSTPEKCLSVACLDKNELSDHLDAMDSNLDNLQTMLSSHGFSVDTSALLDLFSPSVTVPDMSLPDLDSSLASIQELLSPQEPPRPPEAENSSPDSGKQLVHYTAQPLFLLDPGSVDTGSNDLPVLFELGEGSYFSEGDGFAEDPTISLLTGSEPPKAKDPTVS

| Sequence | binding signal |
| --- | --- |
| GTTAAA | 1.01 fold enrichment (6-mer frequency, TF over GST control) |
| TGTACC | 1.03 fold enrichment (6-mer frequency, TF over GST control) |
| ATCCAA | 1.29 fold enrichment (6-mer frequency, TF over GST control) |
| TGAATG | 1.15 fold enrichment (6-mer frequency, TF over GST control) |
| GGTTTA | 1.29 fold enrichment (6-mer frequency, TF over GST control) |
| GTTCGA | 1.9 fold enrichment (6-mer frequency, TF over GST control) |
| AGGAAA | 1.15 fold enrichment (6-mer frequency, TF over GST control) |
| CCGACA | 1.03 fold enrichment (6-mer frequency, TF over GST control) |
| GCCGAT | 1.13 fold enrichment (6-mer frequency, TF over GST control) |
| TGATCA | 1.08 fold enrichment (6-mer frequency, TF over GST control) |
| AGTTAA | 1.15 fold enrichment (6-mer frequency, TF over GST control) |
| CTGAAG | 1.11 fold enrichment (6-mer frequency, TF over GST control) |
| AGGTTT | 1.04 fold enrichment (6-mer frequency, TF over GST control) |
| TTATTA | 1.75 fold enrichment (6-mer frequency, TF over GST control) |
| TAGTAA | 1.54 fold enrichment (6-mer frequency, TF over GST control) |
| TACTGG | 1.49 fold enrichment (6-mer frequency, TF over GST control) |
| TGAGCT | 1.06 fold enrichment (6-mer frequency, TF over GST control) |
| TTTGAG | 1.1 fold enrichment (6-mer frequency, TF over GST control) |
| GTTAAT | 1.6 fold enrichment (6-mer frequency, TF over GST control) |
| TGTACG | 1.01 fold enrichment (6-mer frequency, TF over GST control) |

| Sequence | binding signal |
| --- | --- |
| AACTTG | 1.09 fold enrichment (6-mer frequency, TF over GST control) |
| TCCCAG | 1.16 fold enrichment (6-mer frequency, TF over GST control) |
| CGATAT | 1.06 fold enrichment (6-mer frequency, TF over GST control) |
| TAAGGT | 1.1 fold enrichment (6-mer frequency, TF over GST control) |
| AAAAGT | 1.06 fold enrichment (6-mer frequency, TF over GST control) |
| GTTAAG | 1.3 fold enrichment (6-mer frequency, TF over GST control) |
| TAGAAT | 3.07 fold enrichment (6-mer frequency, TF over GST control) |
| GCGTTC | 1.1 fold enrichment (6-mer frequency, TF over GST control) |
| CTGCCA | 1 fold enrichment (6-mer frequency, TF over GST control) |
| CCCCGA | 1.28 fold enrichment (6-mer frequency, TF over GST control) |
| GCACTC | 1.06 fold enrichment (6-mer frequency, TF over GST control) |
| AAACTG | 1.01 fold enrichment (6-mer frequency, TF over GST control) |
| TAGTCC | 1.21 fold enrichment (6-mer frequency, TF over GST control) |
| TGATAT | 1.01 fold enrichment (6-mer frequency, TF over GST control) |
| TCGCAC | 1.03 fold enrichment (6-mer frequency, TF over GST control) |
| GAAACT | 1.32 fold enrichment (6-mer frequency, TF over GST control) |
| GGAATT | 1.45 fold enrichment (6-mer frequency, TF over GST control) |
| TTCGGC | 1.05 fold enrichment (6-mer frequency, TF over GST control) |
| TCTGGG | 1.4 fold enrichment (6-mer frequency, TF over GST control) |
| AGTAAT | 1.3 fold enrichment (6-mer frequency, TF over GST control) |

biological target: T2, SPIC (Homo sapiens, UniProt Q8N5J4 1-248); assay: as above; settings: protein: recombinant; tags: N-terminal GST; dsDNA, one strand shown
T2 sequence: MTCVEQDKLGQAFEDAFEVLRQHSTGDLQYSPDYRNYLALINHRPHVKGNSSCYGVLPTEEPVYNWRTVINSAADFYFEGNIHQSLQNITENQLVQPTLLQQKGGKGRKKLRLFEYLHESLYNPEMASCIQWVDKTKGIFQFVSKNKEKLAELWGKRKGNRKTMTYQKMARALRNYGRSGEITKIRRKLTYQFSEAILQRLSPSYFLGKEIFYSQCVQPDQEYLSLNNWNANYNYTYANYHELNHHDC
Procedure, shortened: as §1

| Sequence | binding signal |
| --- | --- |
| GTTAAA | 1.17 fold enrichment (6-mer frequency, TF over GST control) |
| TGTACC | 1.39 fold enrichment (6-mer frequency, TF over GST control) |
